Measurements from PubChem BioAssay (Tox21).
Inconclusive results are not listed. Activity calls are given as the source filed them. Unless noted, calls follow the shape of the dose curve; as a rule, active = well fitted curve in the direction sought with a large enough effect in the repeat runs; inconclusive = weak or mixed curves; inactive = no such curve, though single readings can be large; an effect the other way counts as inactive or inconclusive.

Key:
[1] = qHTS assay to identify small molecule antagonists of the glucocorticoid receptor (GR) signaling pathway - cell viability counter screen (AID 720693); also: nearly all actives have a fitted effect of over 55% in size; also: potency is read from the fitted curve at half-maximal effect
[2] = qHTS assay for identifying genotoxic compounds that show differential cytotoxicity against isogenic chicken DT40 cell lines with known DNA damage response pathways - wild type cell line (AID 743012); also: nearly all actives have a fitted effect of over 60% in size; also: potency is read from the fitted curve at half-maximal effect
Method in brief: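 CellTiter-Glo luminescence readout of viability in wild type DT40 cells after 40 h compound exposure at 37 C/5% CO2; 300 cells/well; reagent incubated 30 min at room temperature before reading.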

[3] = qHTS assay for identifying genotoxic compounds that show differential cytotoxicity against isogenic chicken DT40 cell lines with known DNA damage response pathways - Rad54/Ku70 mutant cell line (AID 743015); also: nearly all actives have a fitted effect of over 60% in size; also: potency is read from the fitted curve at half-maximal effect
[4] = qHTS assay to identify small molecule antagonists of the androgen receptor (AR) signaling pathway - cell viability counter screen (AID 743033; also: nearly all actives have a fitted effect of over 45% in size)
[5] = qHTS assay to identify small molecule antagonists of the androgen receptor (AR) signaling pathway using the MDA cell line - cell viability counter screen (AID 743041; also: nearly all actives have a fitted effect of over 45% in size)
Method in brief: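 Compound exposure lasted 16 h at 37C in MDA-kb2 AR-luc cells stimulated with R1881. Protease-based CellTiter-Fluor reagent was applied for the final 30 min and fluorescence measured.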

[6] = target: Androgen receptor (Homo sapiens) (UniProt P10275); test: qHTS assay to identify small molecule agonists of the androgen receptor (AR) signaling pathway using the MDA cell line (AID 743040; also: nearly all actives have a fitted effect of over 20% in size; also: potency is read from the fitted curve at half-maximal effect)
Chain of Androgen receptor (Homo sapiens) (P10275 whole entry, looked up): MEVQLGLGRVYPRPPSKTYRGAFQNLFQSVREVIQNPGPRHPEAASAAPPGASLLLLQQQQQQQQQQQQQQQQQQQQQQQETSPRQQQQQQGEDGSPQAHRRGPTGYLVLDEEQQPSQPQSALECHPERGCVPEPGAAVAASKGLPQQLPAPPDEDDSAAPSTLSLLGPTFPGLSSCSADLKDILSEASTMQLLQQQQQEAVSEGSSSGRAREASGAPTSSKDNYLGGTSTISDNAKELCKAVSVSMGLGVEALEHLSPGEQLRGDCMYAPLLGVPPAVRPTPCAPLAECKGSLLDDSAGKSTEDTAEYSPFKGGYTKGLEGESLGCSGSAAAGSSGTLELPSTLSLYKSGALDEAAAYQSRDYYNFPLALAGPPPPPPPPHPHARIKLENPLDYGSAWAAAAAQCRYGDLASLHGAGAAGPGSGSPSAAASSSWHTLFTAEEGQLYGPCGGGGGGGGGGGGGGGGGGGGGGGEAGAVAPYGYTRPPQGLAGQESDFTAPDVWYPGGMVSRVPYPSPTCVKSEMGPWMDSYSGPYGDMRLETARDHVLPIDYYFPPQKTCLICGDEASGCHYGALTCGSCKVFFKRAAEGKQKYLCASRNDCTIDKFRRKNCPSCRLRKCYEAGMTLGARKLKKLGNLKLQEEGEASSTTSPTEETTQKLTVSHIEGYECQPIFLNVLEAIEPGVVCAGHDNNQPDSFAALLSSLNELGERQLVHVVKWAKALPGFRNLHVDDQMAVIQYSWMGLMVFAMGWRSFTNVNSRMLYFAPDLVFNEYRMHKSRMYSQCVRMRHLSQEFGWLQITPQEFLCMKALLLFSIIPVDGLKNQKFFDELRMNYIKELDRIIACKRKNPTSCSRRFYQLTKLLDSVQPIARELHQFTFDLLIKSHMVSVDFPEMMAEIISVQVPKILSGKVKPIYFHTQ
Method in brief: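 Testing was done with the MDA-kb2 AR-luc line, a human breast carcinoma stably transfected with MMTV-luciferase containing AR and GR response elements. Cells were exposed 16 h at 37C before ONE-Glo luminescence detection.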

[7] = target: Androgen receptor (Homo sapiens) (UniProt P10275); test: qHTS assay to identify small molecule antagonists of the androgen receptor (AR) signaling pathway using the MDA cell line (AID 743042; also: nearly all actives have a fitted effect of over 55% in size)
Method in brief: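 MDA-kb2 breast carcinoma cells carrying MMTV-luciferase (AR/GR responsive) were co-treated with compounds and the agonist R1881 for 16 h at 37C. Inhibition read as ONE-Glo luminescence; CellTiter-Fluor fluorescence measured in parallel for cytotoxicity.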

[8] = target: Androgen receptor (Homo sapiens) (UniProt P10275); test: qHTS assay to identify small molecule antagonists of the androgen receptor (AR) signaling pathway (AID 743035; active = well fitted inhibition curve with a large enough effect in the signal ratio in the repeat runs, not every such curve was filed as active; the % refers to the signal ratio)
Method in brief: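 AR-bla HEK293 reporter cells; 4 h settle at 37C/5% CO2; compound + R1881 agonist, 16 h at 37C; LiveBLAzer B/G FRET substrate 2 h RT; fluorescence intensity read. qHTS format.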

[9] = target: Androgen receptor (Homo sapiens) (UniProt P10275); test: qHTS assay to identify small molecule agonists of the androgen receptor (AR) signaling pathway (AID 743036; active = well fitted activation curve with a large enough effect in the signal ratio in the repeat runs, with a control signal flat, not every such curve was filed as active; the % refers to the signal ratio; also: potency is read from the fitted curve at half-maximal effect)
Method in brief: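 Fluorescence from a beta-lactamase FRET substrate served as read-out in AR-UAS-bla GripTite HEK293 cells. Cells were treated with DMSO-dissolved compounds for 16 h at 37C, then with LiveBLAzer B/G substrate for 2 h at room temperature.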

Measured: Potency

O=P(O)(O)C(Sc1ccc(Cl)cc1)P(=O)(O)O
inactive: [1] | [2] | [3] | [4] | [5]

O=C(O)CO.[NH2-].[NH2-].[Pt+2]
inactive: [1] | [2] | [3] | [5]

Cc1cccc(C)c1Nc1ncccc1C(=O)O
inactive: [1] | [2] | [3] | [6] | [5] | [7]

CC[C@H](C)[C@H]1O[C@]2(CC[C@@H]1C)C[C@@H]1C[C@@H](C/C=C(\C)[C@@H](O[C@H]3C[C@H](OC)[C@@H](O[C@H]4C[C@H](OC)[C@@H](O)[C@H](C)O4)[C@H](C)O3)[C@@H](C)/C=C/C=C3\CO[C@@H]4[C@H](O)C(C)=C[C@@H](C(=O)O1)[C@]34O)O2
active: [1] 6.01 µM | [2] 3.76 µM | [3] 7.5 µM
inactive: [8] | [6] | [5] | [7]

CC(=O)c1ccc2c(c1)N(CCCN1CCN(CCO)CC1)c1ccccc1S2
active: [2] 13.3 µM | [3] 21.1 µM
inactive: [1] | [5]

CSc1nc2cc(Oc3cccc(Cl)c3Cl)c(Cl)cc2[nH]1
active: [1] 10.7 µM | [2] 18.8 µM | [3] 21.1 µM
inactive: [4] | [5]

CC(=O)O[C@H]1CC[C@@]2(C)C(=CC[C@@H]3[C@@H]2CC[C@]2(C)C(c4cccnc4)=CC[C@@H]32)C1
active: [2] 5.31 µM
inactive: [1] | [4] | [8] | [9] | [6] | [5] | [7]

CC1CC(OC(=O)C(O)c2ccccc2)CC(C)(C)C1 (stereo not given)
inactive: [1] | [4] | [5]
active: [2] 11.9 µM | [3] 21.1 µM

CN(C)CCOc1ccccc1Cc1ccccc1 (tested in a mixture with another compound)
active: [2] 26.6 µM | [3] 29.8 µM
inactive: [1] | [5]

Nc1c(Br)cc(Br)cc1CNC1CCC(O)CC1 (stereo not given)
inactive: [1] | [2] | [4] | [8] | [5] | [7]
active: [9] 4.77 µM | [6] 1.88 µM

CC1=C(C(=O)OCCN(Cc2ccccc2)c2ccccc2)C(c2cccc([N+](=O)[O-])c2)C(P2(=O)OCC(C)(C)CO2)=C(C)N1 (stereo not given)
active: [2] 29.8 µM | [3] 26.6 µM
inactive: [1] | [4] | [5]

CO[C@H]1C[C@H](O[C@H]2[C@H](C)[C@@H](O[C@@H]3O[C@H](C)C[C@H](N(C)C)[C@H]3OC(C)=O)[C@@H](C)C[C@]3(CO3)C(=O)[C@H](C)[C@@H](OC(C)=O)[C@@H](C)[C@@H](C)OC(=O)[C@@H]2C)O[C@@H](C)[C@@H]1OC(C)=O
inactive: [1] | [2] | [3] | [8] | [9] | [6] | [5] | [7]

CCCCCCCCCCCCCCCC(=O)OC[C@@H](O)[C@H]1OC[C@H](O)[C@H]1O
inactive: [1] | [2] | [3] | [4] | [5]

CN1CCN(C(c2ccccc2)c2ccc(Cl)cc2)CC1 (stereo not given)
active: [2] 9.02 µM | [3] 11.4 µM
inactive: [1] | [4] | [5]

CCSc1ccc2c(c1)N(CCCN1CCN(C)CC1)c1ccccc1S2
active: [2] 11.4 µM | [3] 11.4 µM
inactive: [1] | [5]

O=S(=O)(O)CCCS(=O)(=O)O
inactive: [1] | [2] | [3] | [5]

CCCCC/C=C\CCC(=O)N[C@H]1[C@H](Oc2c3cc4cc2Oc2ccc(cc2Cl)[C@@H](O[C@@H]2O[C@H](CO)[C@@H](O)[C@H](O)[C@H]2NC(C)=O)[C@@H]2NC(=O)[C@H](NC(=O)[C@@H]4NC(=O)[C@H]4NC(=O)[C@@H](Cc5ccc(c(Cl)c5)O3)NC(=O)[C@H](N)c3ccc(O)c(c3)Oc3cc(O)cc4c3)c3ccc(O)c(c3)-c3c(O[C@H]4O[C@H](CO)[C@@H](O)[C@H](O)[C@@H]4O)cc(O)cc3[C@@H](C(=O)O)NC2=O)O[C@H](CO)[C@@H](O)[C@@H]1O
inactive: [1] | [2] | [3] | [4] | [5]

O=[N+]([O-])O[C@@H]1CO[C@H]2[C@@H]1OC[C@@H]2O
inactive: [1] | [2] | [3] | [4] | [5]

CN(CC(=O)N1CCOCC1)Cc1c(Cl)cccc1NC(=O)c1ccccc1
inactive: [1] | [4] | [5]
active: [2] 23.7 µM

COc1ccc(C[C@H](C)NC[C@@H](O)c2ccc(O)c(NC=O)c2)cc1
active: [2] 26.6 µM | [3] 26.6 µM
inactive: [1] | [4] | [5]

CCN(CC)CCOC(=O)c1ccc(N)cc1Cl
inactive: [1] | [2] | [3] | [4] | [5]

CC(C(=O)O)c1ccc(N2Cc3ccccc3C2=O)cc1 (stereo not given)
inactive: [1] | [2] | [3] | [5]
